Assay results reported in the supplement of paper PMC11732987, “Enantioselective OTUD7B fragment discovery through chemoproteomics screening and high-throughput optimisation” (Communications Chemistry, 2025).

Experiments:
Assay in all cases: log2 ratio of Biotin-Ahx-Ub-VS probe labelling (fragment/DMSO); higher = less target engagement (more negative = stronger competition), active = hit call of the paper (q ≤ 0.05, log2 ratio ≤ -1)
Settings in all cases: compound concentration: 200 uM; treatment time: 3 h
[1] = molecular target: USP9X (UniProt Q93008)
Summary of the method: (§1)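 Labelled DUBs from HEK293T lysate were NeutrAvidin-enriched, digested with LysC and trypsin, and run by diaPASEF LC-MS/MS. Before that, each 495 µg sample in Tris/CHAPS/IGEPAL buffer with protease inhibitors was treated in triplicate with fragment at 200 µM or vehicle for 3 h, then with Biotin-Ahx-Ub-VS at 0.5 µM final for 1 h. Values are average log2 ratios of fragment over vehicle by unpaired t-test, based on global-median-normalised Spectronaut label-free quantities from proteins with ≥2 unique peptides.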

[2] = molecular target: UniProt O00487
Sequence of UniProt O00487 (O00487 whole entry): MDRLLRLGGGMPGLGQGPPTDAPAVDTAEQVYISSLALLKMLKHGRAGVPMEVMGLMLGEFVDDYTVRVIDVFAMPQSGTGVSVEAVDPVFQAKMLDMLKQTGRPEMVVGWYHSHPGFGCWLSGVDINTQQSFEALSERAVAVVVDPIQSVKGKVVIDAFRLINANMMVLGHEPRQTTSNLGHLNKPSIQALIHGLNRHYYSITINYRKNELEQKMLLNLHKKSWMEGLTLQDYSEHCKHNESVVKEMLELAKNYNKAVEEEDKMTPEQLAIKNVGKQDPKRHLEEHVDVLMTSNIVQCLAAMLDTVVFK
Summary of the method: as §1

[3] = molecular target: UniProt O00507
Sequence of UniProt O00507 (O00507 whole entry): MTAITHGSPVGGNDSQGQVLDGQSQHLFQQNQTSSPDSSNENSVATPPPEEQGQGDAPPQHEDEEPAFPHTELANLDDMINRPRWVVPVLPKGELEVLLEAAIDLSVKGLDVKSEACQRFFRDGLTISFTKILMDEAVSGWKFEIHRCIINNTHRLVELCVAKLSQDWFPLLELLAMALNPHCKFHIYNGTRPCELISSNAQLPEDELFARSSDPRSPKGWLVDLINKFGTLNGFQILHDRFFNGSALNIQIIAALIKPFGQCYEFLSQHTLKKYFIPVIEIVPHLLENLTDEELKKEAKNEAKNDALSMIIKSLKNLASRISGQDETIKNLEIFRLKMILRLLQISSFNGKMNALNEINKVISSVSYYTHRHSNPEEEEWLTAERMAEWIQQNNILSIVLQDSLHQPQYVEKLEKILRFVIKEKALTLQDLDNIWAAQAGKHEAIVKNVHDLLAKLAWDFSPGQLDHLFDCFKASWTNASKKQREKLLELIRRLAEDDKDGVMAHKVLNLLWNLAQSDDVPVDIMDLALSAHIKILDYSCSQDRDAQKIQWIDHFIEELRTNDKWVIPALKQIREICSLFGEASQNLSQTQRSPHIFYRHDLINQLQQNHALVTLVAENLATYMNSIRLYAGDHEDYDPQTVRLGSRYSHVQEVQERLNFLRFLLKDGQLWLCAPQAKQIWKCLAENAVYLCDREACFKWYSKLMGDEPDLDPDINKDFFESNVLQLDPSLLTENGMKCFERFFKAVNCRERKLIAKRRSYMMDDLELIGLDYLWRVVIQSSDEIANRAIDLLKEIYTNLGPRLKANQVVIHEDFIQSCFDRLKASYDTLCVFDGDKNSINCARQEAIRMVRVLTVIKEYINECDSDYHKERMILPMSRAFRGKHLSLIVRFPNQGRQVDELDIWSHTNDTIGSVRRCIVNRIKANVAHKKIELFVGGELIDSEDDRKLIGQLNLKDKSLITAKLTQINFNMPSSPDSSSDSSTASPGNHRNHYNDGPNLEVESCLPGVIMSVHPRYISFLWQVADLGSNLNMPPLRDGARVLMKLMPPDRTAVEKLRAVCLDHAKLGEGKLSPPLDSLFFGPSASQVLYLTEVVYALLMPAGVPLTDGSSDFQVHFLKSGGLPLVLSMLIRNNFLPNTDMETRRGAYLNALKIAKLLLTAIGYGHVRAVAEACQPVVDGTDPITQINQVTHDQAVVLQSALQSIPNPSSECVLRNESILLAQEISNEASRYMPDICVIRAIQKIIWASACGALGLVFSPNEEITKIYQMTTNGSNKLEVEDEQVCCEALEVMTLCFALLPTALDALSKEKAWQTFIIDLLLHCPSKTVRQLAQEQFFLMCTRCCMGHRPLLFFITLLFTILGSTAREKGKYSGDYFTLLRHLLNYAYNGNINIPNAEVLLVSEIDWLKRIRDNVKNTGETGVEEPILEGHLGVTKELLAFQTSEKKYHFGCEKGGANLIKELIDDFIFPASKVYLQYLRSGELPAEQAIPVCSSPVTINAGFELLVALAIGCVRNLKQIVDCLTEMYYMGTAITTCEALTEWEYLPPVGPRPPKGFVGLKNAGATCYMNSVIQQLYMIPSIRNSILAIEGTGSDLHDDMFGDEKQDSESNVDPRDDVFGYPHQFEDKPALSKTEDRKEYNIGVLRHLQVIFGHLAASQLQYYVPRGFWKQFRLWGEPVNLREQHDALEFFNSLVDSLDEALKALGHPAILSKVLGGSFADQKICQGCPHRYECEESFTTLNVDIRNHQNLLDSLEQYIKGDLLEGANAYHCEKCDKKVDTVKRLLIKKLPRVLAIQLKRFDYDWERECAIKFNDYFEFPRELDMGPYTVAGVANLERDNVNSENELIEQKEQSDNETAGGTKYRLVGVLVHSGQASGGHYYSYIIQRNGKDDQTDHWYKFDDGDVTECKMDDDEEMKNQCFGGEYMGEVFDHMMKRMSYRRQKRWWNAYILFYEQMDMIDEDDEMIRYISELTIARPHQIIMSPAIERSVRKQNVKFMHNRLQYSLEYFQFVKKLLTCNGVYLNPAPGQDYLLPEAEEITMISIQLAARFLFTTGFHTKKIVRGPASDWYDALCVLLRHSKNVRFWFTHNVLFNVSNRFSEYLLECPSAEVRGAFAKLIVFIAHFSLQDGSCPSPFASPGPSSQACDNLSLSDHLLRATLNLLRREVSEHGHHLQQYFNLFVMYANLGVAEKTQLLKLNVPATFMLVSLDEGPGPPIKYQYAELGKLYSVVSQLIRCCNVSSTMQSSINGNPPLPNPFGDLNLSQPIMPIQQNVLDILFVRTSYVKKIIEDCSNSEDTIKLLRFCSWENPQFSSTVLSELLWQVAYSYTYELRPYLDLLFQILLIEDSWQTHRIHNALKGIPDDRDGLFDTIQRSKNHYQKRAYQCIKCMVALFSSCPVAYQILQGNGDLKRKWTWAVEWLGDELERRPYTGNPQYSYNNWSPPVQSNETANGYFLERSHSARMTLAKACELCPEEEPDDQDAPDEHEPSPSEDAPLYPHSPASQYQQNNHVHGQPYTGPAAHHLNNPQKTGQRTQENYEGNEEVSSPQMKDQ
Summary of the method: as §1

[4] = molecular target: UniProt P51784
Sequence of UniProt P51784 (P51784 whole entry): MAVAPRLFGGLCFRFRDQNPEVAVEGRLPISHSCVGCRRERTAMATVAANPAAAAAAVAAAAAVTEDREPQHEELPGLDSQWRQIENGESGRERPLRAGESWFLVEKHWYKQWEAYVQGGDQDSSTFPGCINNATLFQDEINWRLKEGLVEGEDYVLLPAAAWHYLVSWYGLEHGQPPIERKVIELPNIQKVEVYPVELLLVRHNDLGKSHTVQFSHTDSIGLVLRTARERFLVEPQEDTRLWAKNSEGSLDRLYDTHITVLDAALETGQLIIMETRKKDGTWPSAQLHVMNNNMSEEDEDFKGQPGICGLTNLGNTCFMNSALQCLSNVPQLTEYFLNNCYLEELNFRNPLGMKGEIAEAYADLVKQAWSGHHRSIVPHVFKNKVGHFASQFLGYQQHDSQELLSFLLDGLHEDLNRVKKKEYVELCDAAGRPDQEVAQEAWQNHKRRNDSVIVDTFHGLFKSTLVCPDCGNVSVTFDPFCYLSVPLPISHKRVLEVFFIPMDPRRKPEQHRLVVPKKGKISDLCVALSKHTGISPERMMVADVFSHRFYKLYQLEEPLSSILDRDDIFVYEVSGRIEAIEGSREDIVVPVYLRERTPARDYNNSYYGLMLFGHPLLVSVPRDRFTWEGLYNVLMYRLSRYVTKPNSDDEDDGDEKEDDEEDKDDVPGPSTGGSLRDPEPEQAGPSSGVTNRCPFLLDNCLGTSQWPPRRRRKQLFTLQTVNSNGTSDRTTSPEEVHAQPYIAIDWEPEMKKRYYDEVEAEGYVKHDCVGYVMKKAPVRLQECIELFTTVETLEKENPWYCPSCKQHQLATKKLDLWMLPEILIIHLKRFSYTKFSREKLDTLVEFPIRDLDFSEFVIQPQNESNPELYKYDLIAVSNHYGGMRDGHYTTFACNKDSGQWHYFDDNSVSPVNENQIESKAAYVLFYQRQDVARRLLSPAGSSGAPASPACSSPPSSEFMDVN
Summary of the method: as §1

[5] = molecular target: T1, UniProt Q5T2D3
T1 sequence (whole entry): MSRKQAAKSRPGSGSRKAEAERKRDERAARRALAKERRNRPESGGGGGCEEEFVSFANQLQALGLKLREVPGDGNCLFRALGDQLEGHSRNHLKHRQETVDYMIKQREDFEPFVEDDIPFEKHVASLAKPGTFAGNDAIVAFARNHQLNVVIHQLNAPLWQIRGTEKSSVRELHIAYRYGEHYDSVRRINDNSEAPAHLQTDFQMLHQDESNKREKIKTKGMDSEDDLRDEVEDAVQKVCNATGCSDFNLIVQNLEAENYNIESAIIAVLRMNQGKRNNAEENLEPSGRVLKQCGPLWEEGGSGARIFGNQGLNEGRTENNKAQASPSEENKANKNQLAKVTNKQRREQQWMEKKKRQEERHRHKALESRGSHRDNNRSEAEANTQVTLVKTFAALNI
Summary of the method: as §1

[6] = molecular target: T2, UniProt Q8TE49
T2 sequence (whole entry): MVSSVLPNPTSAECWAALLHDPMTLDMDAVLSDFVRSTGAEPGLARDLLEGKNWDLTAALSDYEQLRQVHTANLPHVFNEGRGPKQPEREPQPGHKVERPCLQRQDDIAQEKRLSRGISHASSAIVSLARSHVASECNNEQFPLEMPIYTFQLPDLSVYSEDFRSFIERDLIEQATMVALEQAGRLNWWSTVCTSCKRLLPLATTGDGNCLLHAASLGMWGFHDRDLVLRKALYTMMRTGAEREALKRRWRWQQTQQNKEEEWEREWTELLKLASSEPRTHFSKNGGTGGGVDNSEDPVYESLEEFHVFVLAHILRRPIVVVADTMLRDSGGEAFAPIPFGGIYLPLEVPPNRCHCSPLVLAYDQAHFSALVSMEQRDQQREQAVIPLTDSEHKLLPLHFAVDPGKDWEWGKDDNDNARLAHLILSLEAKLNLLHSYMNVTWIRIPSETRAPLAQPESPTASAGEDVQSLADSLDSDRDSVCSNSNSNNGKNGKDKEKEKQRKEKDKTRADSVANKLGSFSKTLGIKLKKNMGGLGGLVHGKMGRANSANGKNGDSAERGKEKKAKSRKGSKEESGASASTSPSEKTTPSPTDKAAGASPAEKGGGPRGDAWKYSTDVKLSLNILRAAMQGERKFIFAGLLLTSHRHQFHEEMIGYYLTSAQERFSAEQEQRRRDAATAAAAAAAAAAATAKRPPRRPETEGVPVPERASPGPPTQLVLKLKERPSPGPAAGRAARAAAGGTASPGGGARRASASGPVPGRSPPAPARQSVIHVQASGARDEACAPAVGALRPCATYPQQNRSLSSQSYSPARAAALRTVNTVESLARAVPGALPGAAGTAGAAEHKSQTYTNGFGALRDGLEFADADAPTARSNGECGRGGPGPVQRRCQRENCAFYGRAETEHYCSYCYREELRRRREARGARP
Summary of the method: as §1

[7] = molecular target: T3, UniProt Q9P2H5
T3 sequence (whole entry): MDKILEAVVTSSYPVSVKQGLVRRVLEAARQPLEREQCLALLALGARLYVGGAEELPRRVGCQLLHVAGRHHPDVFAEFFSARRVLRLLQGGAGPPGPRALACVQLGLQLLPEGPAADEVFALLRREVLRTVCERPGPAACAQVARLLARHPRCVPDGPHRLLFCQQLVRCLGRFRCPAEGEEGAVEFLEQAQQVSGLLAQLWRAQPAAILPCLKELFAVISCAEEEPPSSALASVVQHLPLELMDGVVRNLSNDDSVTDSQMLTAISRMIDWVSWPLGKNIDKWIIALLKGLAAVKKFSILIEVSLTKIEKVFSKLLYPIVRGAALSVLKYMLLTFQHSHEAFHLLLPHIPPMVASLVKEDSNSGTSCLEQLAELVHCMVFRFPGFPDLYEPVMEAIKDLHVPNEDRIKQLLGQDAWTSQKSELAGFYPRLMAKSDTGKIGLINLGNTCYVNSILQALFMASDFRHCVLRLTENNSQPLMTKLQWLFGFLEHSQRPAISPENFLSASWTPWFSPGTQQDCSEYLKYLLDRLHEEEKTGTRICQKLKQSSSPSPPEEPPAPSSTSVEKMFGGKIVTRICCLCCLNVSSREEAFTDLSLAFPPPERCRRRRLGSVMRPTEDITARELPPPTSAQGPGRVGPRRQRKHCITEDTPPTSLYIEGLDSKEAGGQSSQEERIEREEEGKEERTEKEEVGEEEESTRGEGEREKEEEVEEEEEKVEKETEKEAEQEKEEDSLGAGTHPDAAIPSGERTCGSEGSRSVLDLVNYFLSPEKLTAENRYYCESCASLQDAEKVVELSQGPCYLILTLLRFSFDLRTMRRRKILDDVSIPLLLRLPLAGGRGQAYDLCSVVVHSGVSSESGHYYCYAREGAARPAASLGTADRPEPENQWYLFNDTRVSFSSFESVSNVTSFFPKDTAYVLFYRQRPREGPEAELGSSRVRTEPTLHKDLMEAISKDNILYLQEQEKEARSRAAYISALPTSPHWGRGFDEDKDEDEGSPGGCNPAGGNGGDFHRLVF
Summary of the method: as §1

[8] = molecular target: T4, UniProt Q9UGI0
T4 sequence (whole entry): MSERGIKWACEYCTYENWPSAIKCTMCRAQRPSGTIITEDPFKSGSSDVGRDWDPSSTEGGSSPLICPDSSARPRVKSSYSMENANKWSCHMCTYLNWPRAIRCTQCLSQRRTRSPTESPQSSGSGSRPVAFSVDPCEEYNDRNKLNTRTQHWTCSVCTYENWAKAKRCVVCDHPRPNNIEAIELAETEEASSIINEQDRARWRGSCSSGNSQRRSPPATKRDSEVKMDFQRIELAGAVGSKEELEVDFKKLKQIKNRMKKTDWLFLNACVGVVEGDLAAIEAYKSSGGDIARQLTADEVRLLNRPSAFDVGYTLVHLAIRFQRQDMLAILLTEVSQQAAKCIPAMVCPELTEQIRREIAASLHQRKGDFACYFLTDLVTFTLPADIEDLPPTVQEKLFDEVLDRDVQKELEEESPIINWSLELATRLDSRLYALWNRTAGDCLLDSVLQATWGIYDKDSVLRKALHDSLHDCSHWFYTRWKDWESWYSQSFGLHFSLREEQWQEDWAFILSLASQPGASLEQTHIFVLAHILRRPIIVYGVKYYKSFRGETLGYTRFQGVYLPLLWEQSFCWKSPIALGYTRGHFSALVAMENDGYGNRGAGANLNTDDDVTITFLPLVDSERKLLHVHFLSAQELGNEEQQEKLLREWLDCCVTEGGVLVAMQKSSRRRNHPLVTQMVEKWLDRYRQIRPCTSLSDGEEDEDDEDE
Summary of the method: as §1

[9] = molecular target: T5, YOD1 (UniProt Q5VVQ6)
T5 sequence (whole entry): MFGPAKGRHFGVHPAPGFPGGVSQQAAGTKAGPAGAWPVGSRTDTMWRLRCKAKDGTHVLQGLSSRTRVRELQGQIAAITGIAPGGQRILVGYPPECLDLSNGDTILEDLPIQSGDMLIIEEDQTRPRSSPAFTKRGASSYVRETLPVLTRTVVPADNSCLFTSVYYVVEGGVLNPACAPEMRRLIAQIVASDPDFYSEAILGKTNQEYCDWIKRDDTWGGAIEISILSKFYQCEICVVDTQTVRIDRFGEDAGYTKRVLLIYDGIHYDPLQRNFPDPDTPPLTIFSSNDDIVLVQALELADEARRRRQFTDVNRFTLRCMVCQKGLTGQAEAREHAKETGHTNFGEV
Summary of the method: as §1

Measured: log2 ratio of Biotin-Ahx-Ub-VS probe labelling

Cc1ccc(N(C(=O)CCl)C2C=CS(=O)(=O)C2)cc1 (centres undefined)
inactive: [1] 0.0636 | [2] 0.0368 | [3] 0.428 | [4] 0.0438 | [5] 0.136 | [6] -0.0818 | [7] -0.196 | [8] -0.0234 | [9] 0.412
